Data from PubChem BioAssay (Tox21).
Several values for one entry are separate records, joined by “and”; a condition that tells them apart may be missing. Identical values can stand only once. Inconclusive results are not listed. Some structures have more than one record in an assay (separate samples or runs), and their calls can disagree. Activity calls are given as the source filed them. Unless noted, calls come from the whole dose curve; as a rule, active = well fitted curve in the direction sought with a large enough effect in the repeat runs; inconclusive = weak or mixed curves; inactive = no such curve, though single readings can be large; an effect the other way counts as inactive or inconclusive.

Tests used:
[1] = qHTS assay to identify small molecule antagonists of the estrogen receptor alpha (ER-alpha) signaling pathway using the BG1 cell line in the presence of 0.1 nM 17-beta-estradiol - cell viability counter screen (AID 1259241); note: nearly all actives have a fitted effect of over 40% in size; note: potency is the fitted concentration of half-maximal effect
How it was run: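 Cells were plated and left 24 hr, compounds in DMSO were pinned in, 17beta-estradiol was added to 0.1 nM final, and after 22 hr CellTiter-Fluor reagent was added for 30 min before fluorescence was read.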

[2] = qHTS assay to identify small molecule antagonists of the androgen receptor (AR) signaling pathway using the MDA cell line in the presence of 0.5 nM R1881 - cell viability counter screen (AID 1259242); note: nearly all actives have a fitted effect of over 45% in size; note: potency is the fitted concentration of half-maximal effect
How it was run: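 qHTS format. MDA-kb2 (MMTV-luc, AR/GR responsive) + cpd + 0.5 nM R1881 final, 16 hr 37C/0% CO2 → CellTiter-Fluor 30 min → fluorescence intensity.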

[3] = target: Estrogen receptor (Homo sapiens) (UniProt P03372); assay: qHTS assay to identify small molecule antagonists of the estrogen receptor alpha (ER-alpha) signaling pathway using the BG1 cell line in the presence of 0.1 nM 17-beta-estradiol (AID 1259244); note: nearly all actives have a fitted effect of over 50% in size; note: potency is the fitted concentration of half-maximal effect
How it was run: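 Reporter is a stably transfected luciferase under four estrogen responsive elements in VM7Luc4E2 cells expressing native full-length ER-alpha; inhibition of 0.1 nM (final) 17beta-estradiol-driven signal over 22 h is read by luminescence.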

[4] = qHTS assay to identify small molecule HDAC inhibitors (AID 1259364);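 note: wild-type HCT-116 cells with endogenous class I/II HDAC activity; top concentration of the series differs between compounds; nearly all actives have a fitted effect of over 45% in size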
How it was run: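 Quantitative high-throughput format: overnight-seeded HCT-116 cells got compounds for 2 hr at 37C; HDAC-Glo I/II reagent added, 30 min RT, luminescence measured.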

[5] = qHTS assay to identify small molecule HDAC inhibitors - cell viability counter screen (AID 1259365); note: series mostly up to about 92 µM; nearly all actives have a fitted effect of over 50% in size
How it was run: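 Counter screen in wild-type HCT-116 cells: compounds dissolved in DMSO are pin-transferred onto overnight-plated cells and left 2hr at 37C. ATP-based CellTiter-Glo luminescence then measures viable cells.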

[6] = qHTS assay to identify small molecule agonists of the sonic hedgehog signaling (Shh) pathway - cell viability counter screen (AID 1259366); note: nearly all actives have a fitted effect of over 50% in size
How it was run: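 Cells are plated at 2,000 per well and left 4hr at 37C, 5% CO2 before compound addition. After 23hr of treatment, CellTiter-Fluor reagent is added for 1hr at 37C and fluorescence is measured.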

[7] = qHTS assay to identify small molecule antagonists of the sonic hedgehog signaling (Shh) pathway - cell viability counter screen (AID 1259367); note: nearly all actives have a fitted effect of over 55% in size; note: potency is the fitted concentration of half-maximal effect
How it was run: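 Fluorescence read-out (CellTiter-Fluor, 1 hr at 37C) taken after 23 hr compound treatment of 3T3 Gli1-Luc cells stimulated with conditioned medium. Cells were seeded at 2,000 per well and pre-incubated 4 hr.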

[8] = qHTS assay to identify small molecule agonists of the sonic hedgehog signaling (Shh) pathway (AID 1259368; calls by dose curve;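 note: NIH/3T3-derived 3T3Gli1-Luc cells carrying a stable Gli1-driven firefly luciferase reporter; series mostly up to about 92 µM; nearly all actives have a fitted effect of over 15% in size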)
How it was run: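 Quantitative high-throughput format using a Gli1-driven firefly luciferase reporter line derived from NIH/3T3 cells. After a 24 hr compound treatment at 37 C and 5% CO2, luminescence reported Gli1 response element activity.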

[9] = qHTS assay to identify small molecule antagonists of the sonic hedgehog signaling (Shh) pathway (AID 1259369; calls by dose curve; note: nearly all actives have a fitted effect of over 45% in size; note: potency is the fitted concentration of half-maximal effect)
How it was run: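 Stable Gli1-Luc reporter NIH/3T3 clone; quantitative HTS in stimulated mode with conditioned medium. Luminescence measured after 24hr compound treatment at 37 C.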

[10] = target: Estrogen receptor beta (Homo sapiens) (UniProt Q92731); assay: qHTS assay to identify small molecule agonists of the estrogen receptor beta (ER-beta) signaling pathway (AID 1259377; active = well fitted activation curve with a large enough effect in the signal ratio in the repeat runs, not every such curve was filed as active; the % refers to the signal ratio; note: potency is the fitted concentration of half-maximal effect)
How it was run: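 Agonist mode cell assay in GripTite HEK293T cells expressing an ER-beta fusion that drives beta-lactamase from an Upstream Activator Sequence; 16 hr compound exposure at 37C, then 2 h LiveBLAzer B/G FRET substrate at room temperature, fluorescence read-out.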

[11] = target: Estrogen receptor beta (Homo sapiens) (UniProt Q92731); assay: qHTS assay to identify small molecule antagonists of the estrogen receptor beta (ER-beta) signaling pathway (AID 1259378; active = well fitted inhibition curve with a large enough effect in the signal ratio in the repeat runs, not every such curve was filed as active; the % refers to the signal ratio; note: potency is the fitted concentration of half-maximal effect)
How it was run: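 ER-beta-UAS-bla HEK293T cells in 2% charcoal-stripped FBS medium treated with compound plus 1nM final 17-beta-estradiol for 16 hr at 37C. Beta-lactamase reporter read by FRET substrate fluorescence after 2 hours at room temperature.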

[12] = qHTS assay to identify small molecule agonists of the androgen receptor (AR) signaling pathway in the presence of an antagonist - cell viability counter screen (AID 1259379); note: nearly all actives have a fitted effect of over 25% in size; note: potency is the fitted concentration of half-maximal effect
How it was run: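 Nilutamide-containing (3.0uM final) MDA-kb2 cultures, 3,000 cells/well, were treated with compounds across 15 concentrations. After 16 hr at 37C with no CO2, cell viability was determined by CellTiter-Fluor fluorescence in the luciferase assay wells.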

[13] = qHTS assay to identify small molecule agonists of the estrogen receptor beta (ER-beta) signaling pathway - cell viability counter screen (AID 1259380); note: nearly all actives have a fitted effect of over 30% in size; note: potency is the fitted concentration of half-maximal effect
How it was run: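 Steps: plate ER-beta-UAS-bla HEK293T cells, rest 6 hr; add compounds in DMSO; incubate 16 hr at 37C, 5% CO2; add FRET substrate 2 hr; add CellTiter-Glo, wait 30 min at room temperature; read luminescence.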

[14] = qHTS assay to identify small molecule antagonists of the estrogen receptor beta (ER-beta) signaling pathway - cell viability counter screen (AID 1259382); note: nearly all actives have a fitted effect of over 55% in size; note: potency is the fitted concentration of half-maximal effect
How it was run: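 Viability is scored by CellTiter-Glo luminescence (30 min, room temperature) in ER-beta-UAS-bla HEK293T wells already read for reporter fluorescence. Compound exposure lasts 16 hr at 37C alongside 1nM 17-beta-estradiol in charcoal-stripped serum medium.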

[15] = target: Estrogen receptor (Homo sapiens) (UniProt P03372); assay: qHTS assay to identify small molecule agonists of the estrogen receptor alpha (ER-alpha) signaling pathway in the presence of an antagonist (AID 1259383; calls by dose curve; note: nearly all actives have a fitted effect of over 15% in size; note: potency is the fitted concentration of half-maximal effect; for activation: top concentration of the series differs between compounds)
How it was run: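 Readout was ERE-driven luciferase luminescence in VM7Luc4E2 cells, which express full-length ER-alpha endogenously. Compounds were tested at 15 concentrations for 22hr alongside 10.0nM ICI-182,780 (final concentration).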

[16] = qHTS assay to identify small molecule agonists or antagonists of the thyroid stimulating hormone receptor (TSHR) signaling pathway - wild type cell line counter screen (AID 1259384; calls by dose curve)
How it was run: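 Wild-type Hek293 cells, 800/well, 18 h at 37C, then compound with Ro20-1724 for 30 min RT. cAMP by HTRF (cAMP-d2/anti-cAMP cryptate), 1 h RT, fluorescence read. 15 concentrations, triplicates.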

[17] = target: Thyrotropin receptor (Homo sapiens) (UniProt P16473); assay: qHTS assay to identify small molecule antagonists of the thyroid stimulating hormone receptor (TSHR) signaling pathway (AID 1259385; calls by dose curve; note: nearly all actives have a fitted effect of over 20% in size; note: potency is the fitted concentration of half-maximal effect)
How it was run: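 TSHR-HEK293 cells (800/well) plated 18 h, then compounds with Ro20-1724 and TSH at 1.5 ng/mL final, 30 min at room temperature. cAMP quantified by HTRF (cAMP-d2/anti-cAMP-cryptate, 1 h); 15 concentrations in triplicate.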

[18] = qHTS assay to identify small molecule agonists of the estrogen receptor alpha (ER-alpha) signaling pathway in the presence of an antagonist - cell viability counter screen (AID 1259386);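 note: cells exposed to compounds for 22 h at 37 °C before the viability read; nearly all actives have a fitted effect of over 30% in size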; note: potency is the fitted concentration of half-maximal effect
How it was run: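 In this counter screen, compound effects on VM7Luc4E2 viability were tested in the presence of the antagonist ICI-182,780 at 10.0nM final. Compounds were dosed at 15 concentrations, exposure lasted 22hr, and the CellTiter-Fluor signal was read.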

[19] = qHTS assay to identify small molecule phospholipidosis (PLD) inducers (AID 1259344; active = well fitted curve in the direction sought with a large enough effect; an effect the other way counts as inactive or inconclusive)
How it was run: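 Read-out is LipidTOX Red fluorescence (ex 595/em 615) imaged in HepG2 cells after 24 h compound exposure at 37 C, with Hoechst nuclear counterstain (ex 352/em 461) allowing per-cell normalisation.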

[20] = target: Androgen receptor (Homo sapiens) (UniProt P10275); assay: qHTS assay to identify small molecule agonists of the androgen receptor (AR) signaling pathway in the presence of an antagonist (AID 1259381; calls by dose curve; note: nearly all actives have a fitted effect of over 15% in size)
How it was run: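 Reporter-gene luminescence from MDA-kb2 cells exposed 16hr at 37C (0% CO2) to 15-point compound titrations with 3.0uM final nilutamide as AR antagonist.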

Measured: Potency

Chain of Estrogen receptor beta (Homo sapiens) (Q92731 whole entry, looked up, the tested form may be a part): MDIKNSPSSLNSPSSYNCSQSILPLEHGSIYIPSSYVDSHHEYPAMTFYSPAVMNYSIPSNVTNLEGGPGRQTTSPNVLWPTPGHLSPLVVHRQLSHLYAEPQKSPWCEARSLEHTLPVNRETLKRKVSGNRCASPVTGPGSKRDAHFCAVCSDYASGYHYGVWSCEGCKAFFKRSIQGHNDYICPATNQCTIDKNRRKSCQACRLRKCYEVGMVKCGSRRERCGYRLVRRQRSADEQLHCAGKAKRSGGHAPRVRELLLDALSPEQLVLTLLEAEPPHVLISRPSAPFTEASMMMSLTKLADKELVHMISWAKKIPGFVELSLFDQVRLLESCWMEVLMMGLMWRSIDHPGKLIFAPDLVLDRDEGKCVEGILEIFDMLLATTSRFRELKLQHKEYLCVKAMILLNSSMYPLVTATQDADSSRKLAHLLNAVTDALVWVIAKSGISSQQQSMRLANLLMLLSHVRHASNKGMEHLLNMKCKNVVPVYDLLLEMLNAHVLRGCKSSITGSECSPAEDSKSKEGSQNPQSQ
Chain of Thyrotropin receptor (Homo sapiens) (P16473 whole entry, looked up): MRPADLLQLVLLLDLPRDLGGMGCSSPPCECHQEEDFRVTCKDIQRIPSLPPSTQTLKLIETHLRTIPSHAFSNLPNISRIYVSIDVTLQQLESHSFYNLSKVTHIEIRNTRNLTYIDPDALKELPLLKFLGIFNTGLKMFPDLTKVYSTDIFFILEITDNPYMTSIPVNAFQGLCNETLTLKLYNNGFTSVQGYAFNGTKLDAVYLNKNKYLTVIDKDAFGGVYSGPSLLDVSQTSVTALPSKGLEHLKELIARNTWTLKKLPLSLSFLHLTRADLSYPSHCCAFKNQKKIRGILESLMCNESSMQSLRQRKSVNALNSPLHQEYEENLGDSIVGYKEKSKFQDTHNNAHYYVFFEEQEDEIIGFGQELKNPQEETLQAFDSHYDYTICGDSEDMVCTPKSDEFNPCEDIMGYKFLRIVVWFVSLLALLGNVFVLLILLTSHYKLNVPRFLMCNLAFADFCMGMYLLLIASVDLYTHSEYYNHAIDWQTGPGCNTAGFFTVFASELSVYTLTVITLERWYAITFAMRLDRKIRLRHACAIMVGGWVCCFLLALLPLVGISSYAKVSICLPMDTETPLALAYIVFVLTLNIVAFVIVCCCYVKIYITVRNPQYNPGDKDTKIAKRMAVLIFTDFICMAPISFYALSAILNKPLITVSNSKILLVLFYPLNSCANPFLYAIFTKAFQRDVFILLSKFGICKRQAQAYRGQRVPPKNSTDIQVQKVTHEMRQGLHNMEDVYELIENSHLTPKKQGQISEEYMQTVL
Chain of Estrogen receptor (Homo sapiens) (P03372 whole entry, looked up): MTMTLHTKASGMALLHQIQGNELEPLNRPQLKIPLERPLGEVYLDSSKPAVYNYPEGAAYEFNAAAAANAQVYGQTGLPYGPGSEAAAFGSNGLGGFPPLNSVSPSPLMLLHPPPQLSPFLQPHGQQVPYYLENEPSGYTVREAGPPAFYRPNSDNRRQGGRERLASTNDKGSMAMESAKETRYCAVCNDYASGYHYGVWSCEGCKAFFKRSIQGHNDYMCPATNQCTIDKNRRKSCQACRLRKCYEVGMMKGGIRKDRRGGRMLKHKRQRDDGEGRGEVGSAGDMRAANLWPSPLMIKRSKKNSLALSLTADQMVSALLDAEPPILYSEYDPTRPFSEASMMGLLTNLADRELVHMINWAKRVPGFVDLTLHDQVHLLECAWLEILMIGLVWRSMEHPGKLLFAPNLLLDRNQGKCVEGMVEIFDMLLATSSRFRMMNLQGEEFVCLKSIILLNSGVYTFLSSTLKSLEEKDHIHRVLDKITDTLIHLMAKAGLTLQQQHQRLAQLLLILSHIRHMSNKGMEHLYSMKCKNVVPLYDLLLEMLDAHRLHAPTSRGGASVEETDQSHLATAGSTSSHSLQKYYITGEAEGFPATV
Chain of Androgen receptor (Homo sapiens) (P10275 whole entry, looked up): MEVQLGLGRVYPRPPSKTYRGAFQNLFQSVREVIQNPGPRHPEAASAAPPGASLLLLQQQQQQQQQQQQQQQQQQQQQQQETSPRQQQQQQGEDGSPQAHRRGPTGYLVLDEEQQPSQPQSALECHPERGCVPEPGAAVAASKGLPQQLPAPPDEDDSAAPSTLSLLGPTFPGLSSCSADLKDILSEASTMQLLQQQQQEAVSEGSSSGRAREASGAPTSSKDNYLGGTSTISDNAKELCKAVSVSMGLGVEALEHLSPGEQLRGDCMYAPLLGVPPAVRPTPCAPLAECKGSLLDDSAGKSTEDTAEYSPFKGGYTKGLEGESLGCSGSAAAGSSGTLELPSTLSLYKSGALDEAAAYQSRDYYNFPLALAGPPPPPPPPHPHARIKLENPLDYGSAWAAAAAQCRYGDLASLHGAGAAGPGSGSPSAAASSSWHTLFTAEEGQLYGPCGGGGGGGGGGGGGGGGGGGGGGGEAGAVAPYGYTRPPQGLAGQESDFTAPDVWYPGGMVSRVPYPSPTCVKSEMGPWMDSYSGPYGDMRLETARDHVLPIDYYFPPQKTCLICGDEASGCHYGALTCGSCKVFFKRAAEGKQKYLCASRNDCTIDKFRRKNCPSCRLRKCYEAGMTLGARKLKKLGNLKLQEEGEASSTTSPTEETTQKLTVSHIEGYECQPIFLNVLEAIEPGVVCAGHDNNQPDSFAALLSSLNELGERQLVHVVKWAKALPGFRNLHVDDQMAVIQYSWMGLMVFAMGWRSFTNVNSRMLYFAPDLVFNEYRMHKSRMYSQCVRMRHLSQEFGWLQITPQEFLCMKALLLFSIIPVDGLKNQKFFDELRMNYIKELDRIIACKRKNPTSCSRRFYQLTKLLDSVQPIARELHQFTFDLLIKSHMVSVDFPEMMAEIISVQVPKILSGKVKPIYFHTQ

CN(C)c1nc(=O)n(C2CCCCC2)c(=O)n1C
not listed: [19] | [20]
inactive: all other assays above

C[C@]12CC[C@H]3[C@@H](CCC4=CC(=O)CC[C@@H]43)[C@@H]1CC[C@@H]2O
active: [10] 540 nM and 4.22 µM | [15] 1.21 µM and 6.68 µM
not listed: [8] | [9] | [11] | [20]
inactive: all other assays above

CC1(C)C(C(=O)OC(C#N)c2cccc(Oc3ccccc3)c2)C1(C)C (centres undefined)
54.9 µM (active) and inactive: [3]
active: [9] 13.8 µM | [11] 48.9 µM | [17] 61.6 µM
not listed: [19] | [20]
inactive: all other assays above

ClCc1ccccn1
not listed: [19] | [20]
inactive: all other assays above

Clc1cccc(C(Cl)(Cl)Cl)n1
not listed: [8] | [19]
inactive: all other assays above

CCCCOC(=O)COC(=O)c1ccccc1C(=O)OCCCC
not listed: [16] | [17] | [19] | [20]
inactive: all other assays above

CCN(CC)C(=O)C(C)Oc1cccc2ccccc12 (centres undefined)
active: [3] 61.1 µM
not listed: [18] | [19] | [20]
inactive: all other assays above

CC(C)Nc1ccc(Nc2ccccc2)cc1
inactive: [19] | [5] | [8] | [10] | [15]
active: [1] 43.1 µM | [2] 60.9 µM | [3] 21.6 µM | [7] 21.6 µM and 24.3 µM | [9] 5.43 µM | [12] 60.9 µM and 68.6 µM | [13] 19.3 µM and 27.3 µM | [14] 15.3 µM and 27.3 µM | [18] 60.9 µM

N#Cc1nn(-c2c(Cl)cc(C(F)(F)F)cc2Cl)c(N)c1S(=O)C(F)(F)F (centres undefined)
61.5 µM (active) and inactive: [12]
inactive and 29.8 µM (active): [9]
active: [3] 6.9 µM and 21.1 µM | [11] 23.7 µM | [18] 21.8 µM and 29.8 µM
inactive: all other assays above

C[N+](C)(C)CC(=O)[O-]
not listed: [8] | [10] | [11] | [16] | [17] | [20]
inactive: all other assays above

O=C(O)CF
not listed: [19] | [20]
inactive: all other assays above

COc1ccc(O)c(C(C)(C)C)c1
not listed: [8] | [19] | [20]
inactive: all other assays above
